The list is not random: actives were taken first. Their share in the collection is about 1.2%.
TLR9-MyD88 inh – blocks human TLR9 binding to MyD88; Q9NR96+Q99836; CHO BLA complementation TLR9-MyD88, CCF4 FRET ratio; inhibition, % at 4.98 µM; 340,000 tested, 0.21% active; AID 504734;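 active means inhibition above the mean over all tested compounds plus 3 SD, cut at about 21% in these data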
NPR1 activator – GC-A (human) enzyme activation | activation, % at 10 µM | AID 1671463 | HEK293 GC-A cells, cGMP TR-FRET, EC30 ANP; 0% at EC30 ANP, 100% saturating ANP | 370,000 tested, 0.14% active; in the data active means activation above about 40%
Neddylation inh – inhibitors of human cullin neddylation | TR-FRET cullin neddylation, biochemical | P61081+Q13564 | inhibition, % at 25 µM | 360,000 tested, 0.58% active; in the data active means inhibition above about 36%
NOD2 RIPK2 PPI – inhibitors of human NOD2-RIPK2 interaction. AID 624267. CHO BLA complementation NOD2-RIPK2, CCF4 ratio. O43353. 360,000 tested, 0.38% active. inhibition, % at 4.98 µM; in the data active means inhibition above about 21%
GC-B act – GC-B (human) receptor activation. P20594. HEK293-GC-B cells, CNP EC30, cGMP TR-FRET; 0% at EC30 CNP, 100% saturating CNP. activation, % at 10 µM. 370,000 tested, 0.11% active. AID 1920062;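 active means activation at 10 µM reaching about 35% in either raw or pattern-adjusted values, limit read from the data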
TLR4-MyD88 BLA – blocks binding of human TLR4 to MyD88; 200,000 tested, 0.18% active; HeLa CL3-4 TLR4/MyD88 BLA complementation, FRET ratio; inhibition, % at 8.4 µM; AID 861; O00206+Q99836; in the data active means inhibition above about 25%
Target sequence (O00206 whole entry, looked up): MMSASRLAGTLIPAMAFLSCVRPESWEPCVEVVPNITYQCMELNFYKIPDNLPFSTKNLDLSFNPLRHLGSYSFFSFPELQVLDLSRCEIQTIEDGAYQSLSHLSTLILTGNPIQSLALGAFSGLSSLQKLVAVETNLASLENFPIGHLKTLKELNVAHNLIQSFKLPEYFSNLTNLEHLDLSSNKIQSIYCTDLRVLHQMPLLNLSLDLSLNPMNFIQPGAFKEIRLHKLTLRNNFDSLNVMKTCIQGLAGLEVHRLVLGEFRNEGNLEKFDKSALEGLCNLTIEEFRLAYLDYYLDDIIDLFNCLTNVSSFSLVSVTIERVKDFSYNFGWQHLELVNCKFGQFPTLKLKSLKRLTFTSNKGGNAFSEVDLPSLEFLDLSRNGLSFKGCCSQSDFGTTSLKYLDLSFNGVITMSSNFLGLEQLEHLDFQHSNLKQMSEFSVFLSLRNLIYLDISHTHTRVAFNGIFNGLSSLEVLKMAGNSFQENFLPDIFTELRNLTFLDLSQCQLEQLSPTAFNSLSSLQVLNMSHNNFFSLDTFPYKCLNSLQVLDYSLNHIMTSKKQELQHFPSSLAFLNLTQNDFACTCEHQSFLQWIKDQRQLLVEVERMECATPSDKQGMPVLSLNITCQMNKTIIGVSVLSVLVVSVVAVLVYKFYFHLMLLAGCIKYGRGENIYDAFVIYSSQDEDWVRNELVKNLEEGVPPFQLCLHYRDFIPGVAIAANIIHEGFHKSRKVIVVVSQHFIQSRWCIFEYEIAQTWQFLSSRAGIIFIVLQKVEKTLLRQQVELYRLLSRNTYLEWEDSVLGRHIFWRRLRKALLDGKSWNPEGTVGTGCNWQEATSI
Target sequence (Q99836 whole entry, looked up): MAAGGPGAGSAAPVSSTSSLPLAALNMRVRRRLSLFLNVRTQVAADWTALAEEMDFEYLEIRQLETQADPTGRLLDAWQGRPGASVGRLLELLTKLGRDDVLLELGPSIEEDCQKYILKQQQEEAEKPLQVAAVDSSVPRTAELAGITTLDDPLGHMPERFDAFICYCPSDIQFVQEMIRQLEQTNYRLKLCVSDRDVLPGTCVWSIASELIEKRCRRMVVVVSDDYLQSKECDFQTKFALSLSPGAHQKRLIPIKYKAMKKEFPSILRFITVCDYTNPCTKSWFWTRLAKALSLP
Neddyl conf – cullin neddylation inhibition, confirmation; shares compounds with Neddylation inh; TR-FRET cullin neddylation biochemical assay; calls only at 25 µM; 1,800 tested, 13% active; AID 652217; in the data active means inhibition above about 40%;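 further: neddylation substrate is the cullin 1 ring ligase complex with SKP2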
Of the large screens only hits and unclear results are named; the others gave an inactive call (follow-up assays come after a bar, where shown).

CCOc1ccc(S(=O)(=O)NCc2cccnc2)cc1C	none
COc1cc2c(cc1OC)-c1cc(NC3CCCC3)nc(=O)n1CC2	Neddylation inh 40.9 | Neddyl conf inactive
O=C(COC(=O)c1cnc(Cl)c(Cl)c1)c1ccc(F)cc1	NPR1 activator 52.5 (no result: TLR4-MyD88 BLA)
Nc1cccc(N2C(=O)c3cccc4c(N)ccc(c34)C2=O)c1	none (no result: TLR4-MyD88 BLA)
CCOc1ccc(-c2cc(C(=O)N/N=C/c3cccnc3)c3ccccc3n2)cc1	Neddylation inh 53 (not shown: TLR4-MyD88 BLA)
C=C1C(=O)C=C2CN(C(=O)c3ccccc3)[C@@](Cc3ccc(F)cc3)(C(=O)OC)[C@@H]12	NOD2 RIPK2 PPI 48.2 (no result: NPR1 activator, GC-B act)
CC1CCC(NC(=O)c2[nH]c(C(F)(F)F)nc2-c2ccccc2)CC1 (configuration not stated)	none (no result: TLR9-MyD88 inh, TLR4-MyD88 BLA)
C[C@@H]1CN([C@@H](C)CO)C(=O)CCCn2cc(nn2)CO[C@H]1CN(C)C(=O)CCC(F)(F)F	none (no result: TLR9-MyD88 inh, Neddylation inh, NOD2 RIPK2 PPI, TLR4-MyD88 BLA)
COc1ccc(NC(=O)Nc2ccccc2C(=O)N2CCCC2)cc1OC	none (no result: TLR9-MyD88 inh, Neddylation inh, NOD2 RIPK2 PPI, TLR4-MyD88 BLA)
C[C@H](CO)N1C[C@H](C)[C@@H](CN(C)S(=O)(=O)c2ccc3ccccc3c2)OCc2cnnn2CCCC1=O	none (no result: TLR4-MyD88 BLA)
CN(C)c1oc(-c2ccccc2Cl)nc1C#N	Neddylation inh 41 | Neddyl conf inactive
CCC(=O)Nc1cc(C(=O)OCC(=O)c2ccc(Cl)cc2Cl)ccc1C	NPR1 activator 56.6
O=C(NCc1ccccc1Cl)O[C@H]1CC[C@@]23CCCN2C(=O)CCC[C@H]3C1	none (no result: TLR9-MyD88 inh, Neddylation inh, NOD2 RIPK2 PPI, TLR4-MyD88 BLA)
CCN(CC(=O)Nc1ccc(NC(C)=O)cc1)C(=O)c1ccc(NC2CC2)c([N+](=O)[O-])c1	none (no result: TLR4-MyD88 BLA)
CC1Oc2ccccc2C=C1/C=N/NC(=O)c1ccccc1O (configuration not stated)	Neddylation inh 51 | Neddyl conf inactive
COc1ccc(NC(=O)C(c2ccncc2)n2c(=O)c(-c3ccccc3)nc3ccccc32)cc1 (configuration not stated)	Neddylation inh 51 (no result: TLR9-MyD88 inh, TLR4-MyD88 BLA) | Neddyl conf inactive
CCSC1=C(C#N)C(c2ccc(C)o2)CC(=O)N1 (configuration not stated)	Neddylation inh 40 (no result: TLR4-MyD88 BLA) | Neddyl conf inactive
COCc1cc(C)nc2sc(C(=O)N3CCN(c4ccccc4)CC3)c(N)c12	Neddylation inh 41.0 | Neddyl conf inactive
Nc1ncnc2c1ncn2[C@@H]1O[C@H](COP(=O)(O)O)[C@@H](O)[C@H]1O	Neddylation inh 49 (no result: TLR4-MyD88 BLA) | Neddyl conf active
O=C(Nc1ccc(N2CCOCC2)c(Cl)c1)c1ccc([N+](=O)[O-])o1	none
Cc1cc(-c2nn(-c3ccccc3)cc2/C=C2\SC(N)=NC2=O)ccc1OC(C)C	Neddylation inh 47.7 | Neddyl conf inactive
CCc1cc2c3c(c(=O)oc2cc1OCC(=O)OC)CCCC3	Neddylation inh 43 (no result: TLR4-MyD88 BLA) | Neddyl conf inactive
C[C@H]1[C@@H](OC(=O)NC2CCCCC2)CC[C@@]23CCCN2C(=O)CCC[C@@H]13	none (no result: TLR9-MyD88 inh, Neddylation inh, NOD2 RIPK2 PPI, TLR4-MyD88 BLA)
CCN(CC)c1ccc(NC(=O)Nc2cccc3ccccc23)cc1	Neddylation inh 44 (no result: NPR1 activator, GC-B act, TLR4-MyD88 BLA) | Neddyl conf inactive
COc1ccc(O)c(/C=N/NC(=O)CN2CCS(=O)(=O)CC2)c1	Neddylation inh 40.3 (no result: TLR4-MyD88 BLA) | Neddyl conf inactive
COc1ccc(-c2nc3cnccn3c2Nc2ccc3c(c2)OCO3)cc1	NPR1 activator 52.0, GC-B act 46.9
O=C(Nc1ccc2nc(-c3cccnc3)[nH]c2c1)C12CC3CC(CC(C3)C1)C2	none (not shown: Neddylation inh)
COc1ccc2nc3n(c(=O)c2c1)-c1ncccc1C(=O)NC3CC(C)C (configuration not stated)	none (no result: TLR4-MyD88 BLA)
COc1ccccc1N1CCN(CC(O)c2ccc3cc[nH]c3c2)CC1 (configuration not stated)	Neddylation inh 44 | Neddyl conf inactive
COc1ccc(-c2nn(-c3ccccc3)cc2CO)cc1OC	Neddylation inh 39 | Neddyl conf inactive
Cc1nn(-c2ccccc2)c2nc(Cl)c(C(=O)O)cc12	none (not shown: Neddylation inh)
Clc1ccc(-c2cn3ccccc3n2)cc1	Neddylation inh 40 (no result: TLR4-MyD88 BLA) | Neddyl conf inactive
COc1ccc(NC(=O)N(C)C[C@@H]2OCc3cnnn3CCCC(=O)N([C@@H](C)CO)C[C@@H]2C)cc1	none (no result: TLR9-MyD88 inh, Neddylation inh, NOD2 RIPK2 PPI, TLR4-MyD88 BLA)
CC(=O)Nc1ccc(S(=O)(=O)NCC(=O)OCC(=O)NNC(=O)c2ccccc2)cc1	none (no result: TLR4-MyD88 BLA)
COC(=O)c1ccc(COc2ccc3ccc(=O)oc3c2)o1	Neddylation inh 40 (no result: TLR4-MyD88 BLA) | Neddyl conf inactive
Cc1cc(Nc2ccccc2)c2c([N+](=O)[O-])cc(C)c(C)c2n1	none
COC(=O)[C@H](Cc1ccccc1)N[C@H](c1ccc(OC)cc1)[C@@H](O)Cc1ccccc1	none (no result: TLR9-MyD88 inh, Neddylation inh, NOD2 RIPK2 PPI, TLR4-MyD88 BLA)
Cc1cc(F)ccc1S(=O)(=O)Nc1ccccc1C(=O)NCc1cccnc1	Neddylation inh 43.7 | Neddyl conf inactive
O=C(Nc1ccc(C(O)(C(F)(F)F)C(F)(F)F)cc1)c1c(F)cccc1F	none (no result: TLR9-MyD88 inh, Neddylation inh, NOD2 RIPK2 PPI, TLR4-MyD88 BLA)
CC1(C)Cc2c(c(N3CCOCC3)nc3sc4c(NCc5ccco5)nnnc4c23)CS1	NPR1 activator 54.5, GC-B act 48.0
CCOC(=O)[C@]12CCC=C1N(Cc1cccc3ccccc13)C(=O)[C@H](CC(=O)NCCc1ccccc1OC)C2	none (no result: TLR9-MyD88 inh, TLR4-MyD88 BLA)
O=C(N[C@H](Cc1ccccc1)C(=O)N1CCN(Cc2ccccn2)CC1)[C@H]1O[C@@H](n2ccc(=O)[nH]c2=O)[C@H](O)[C@@H]1O	none (no result: TLR9-MyD88 inh, Neddylation inh, NOD2 RIPK2 PPI, TLR4-MyD88 BLA)
CC1CCCCC12NC(=O)N(CC(=O)Nc1ccc(OC(F)F)cc1)C2=O (configuration not stated)	none (no result: TLR4-MyD88 BLA)
CCC[C@H]1[C@@H](NC(=O)c2ccc(N(C)C)cc2)CC[C@@]23CCCN2C(=O)CCC[C@@H]13	none (no result: TLR9-MyD88 inh, Neddylation inh, NOD2 RIPK2 PPI, TLR4-MyD88 BLA)
CN(C(=O)c1ccc(NC(=O)Cc2ccc(NC(=O)C3CCCN(C(=O)C4CCCC4)C3)cc2)cc1)C1CC1 (configuration not stated)	none (no result: TLR4-MyD88 BLA)
CCCC(=O)Nc1cc(-c2nc3ncccc3o2)ccc1C	none (not shown: Neddylation inh)
O=C(Nc1cc(S(=O)(=O)N2CCCCC2)ccc1O)c1ccccc1NS(=O)(=O)c1ccc(F)c(F)c1	Neddylation inh 50.7 | Neddyl conf inactive
CCc1cc(-c2ccc3c(c2)COc2c4ccccc4nn2-3)on1	Neddylation inh 42.8 (no result: TLR4-MyD88 BLA) | Neddyl conf inactive
O=C(Nc1cc(C(=O)Nc2ccccc2C(=O)O)cc(C(=O)Nc2ccccc2C(=O)O)c1)c1ccccc1	Neddylation inh 49 (no result: TLR4-MyD88 BLA) | Neddyl conf inactive
COc1ccccc1-n1c(SCC(=O)Nc2cccc(S(N)(=O)=O)c2)nc2ccccc2c1=O	none
COCc1cc(C)nc2sc(C(=O)Nc3ccc(OC)cc3)c(N)c12	Neddylation inh 48.6 (no result: TLR4-MyD88 BLA) | Neddyl conf active
Cc1ccn2c(=O)c(C(=O)NCCCN3CCCC3=O)c(O)nc2c1	Neddylation inh 47.8 (no result: TLR4-MyD88 BLA) | Neddyl conf active
Cc1nn(-c2ccc([N+](=O)[O-])cc2)c2c1C(c1cccc(Br)c1)N1C(=N2)C(=O)Nc2ccccc21 (configuration not stated)	none
O=C1c2ccc(-c3ccc4c(c3)C(=O)N(CCCO)C4=O)cc2C(=O)N1CCCO	Neddylation inh 53.8 (no result: TLR4-MyD88 BLA) | Neddyl conf inactive
c1nc2sc3c(c2c2nnnn12)CCC3	Neddylation inh 41 | Neddyl conf inactive
Nc1ncnc2c1ncn2C1OC(COP(=O)(O)O)C(O)C1O (configuration not stated)	Neddylation inh 56 (no result: TLR4-MyD88 BLA) | Neddyl conf active

High-throughput results (PubChem)
